Reference: PubChem BioAssay (NCI)
This is part of a sample that, as a whole, favours compounds with a hit. Of some 83,000 tested, about 20% had one in any assay.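 Cells were grown in 96-well plates and exposed to the test compound at a single concentration for 48 hours; results are reported as percent growth, with values below 10 considered active.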 Values without a mark were called inactive. Active and inactive are the calls of the source.

What was measured:
Assay in all cases: NCI-60 one-dose screen, 48 h (100 = growth as untreated, 0 = no growth, -100 = all killed)
Settings in all cases: 10 µM unless noted
NCI-H23 lung = test system: NCI-H23 lung
NCI-H226 lung = test system: NCI-H226 lung
NCI-H322M lung = test system: NCI-H322M lung
HOP-62 NSCLC = test system: HOP-62 NSCLC
NCI-H460 lung = test system: NCI-H460 lung
NCI-H522 lung = test system: NCI-H522 lung
A549/ATCC NSCLC = test system: A549/ATCC NSCLC
786-0 renal = test system: 786-0 renal
COLO 205 colon = test system: COLO 205 colon
DU-145 prostate = test system: DU-145 prostate
K-562 leukemia = test system: K-562 leukemia
MALME-3M melanoma = test system: MALME-3M melanoma
RXF 393 renal = test system: RXF 393 renal
SF-268 CNS = test system: SF-268 CNS
SF-295 CNS = test system: SF-295 CNS
SF-539 CNS = test system: SF-539 CNS
UACC-257 melanoma = test system: UACC-257 melanoma
M14 melanoma = test system: M14 melanoma
HCT-15 colon = test system: HCT-15 colon
MDA-MB-231 breast = test system: MDA-MB-231 breast

| Compound | growth (NCI-H23 lung) [%] | growth (NCI-H226 lung) | growth (NCI-H322M lung) | growth (HOP-62 NSCLC) | growth (NCI-H460 lung) | growth (NCI-H522 lung) | growth (A549/ATCC NSCLC) [%] | growth (786-0 renal) | growth (COLO 205 colon) | growth (DU-145 prostate) | growth (K-562 leukemia) | growth (MALME-3M melanoma) | growth (RXF 393 renal) [%] | growth (SF-268 CNS) [%] | growth (SF-295 CNS) | growth (SF-539 CNS) | growth (UACC-257 melanoma) | growth (M14 melanoma) | growth (HCT-15 colon) | growth (MDA-MB-231 breast) |
| --- | --- | --- | --- | --- | --- | --- | --- | --- | --- | --- | --- | --- | --- | --- | --- | --- | --- | --- | --- | --- |
| Clc1ccc(-c2nc(-c3cccs3)no2)c(Cl)c1 | 92.6 | 88.7% | 120% | 84.9% | 92.1% | 91.4% | 91.4 | 97.4% | 106% | 99.3% | 96.1% | 103% | 107 | 99.2 | 107% | 108% | 76.2% | 100% | 73.5% |  |
| CCC(C)(C)C(=O)O[C@H]1C[C@@H](C)C=C2C=C[C@H](C)[C@H](CC[C@@H]3C[C@@H](O)CC(=O)O3)[C@H]21 | 48.7 | 64% | 51% | 80.7% | 24.3% | 8.21% (active) | 67.5 | 51.5% | 68.3% | 95.3% | 63.3% | 94.1% | 36.1 | 33.2 | 11.7% | 90.7% | 86.7% | 59.3% | 54.7% |  |
| CCOC(=O)c1c(C)c(C(=O)OCC)n(C)c1C | 121 | 66.6% | 85.4% | 74.4% | 117% | 102% | 91.7 | 92.5% | 141% | 99% | 103% | 112% |  | 93.9 | 87.1% | 101% | 134% | 112% | 102% | 85.6% |
| COc1cc(/C=C2\COc3ccc(O)c(O)c3C2=O)cc(OC)c1 | 49.1 | 68.3% | 29.2% | 2.74% (active) | 10.5% | -42.1% (active) | 24.6 | -29.4% (active) | 32.5% | 9.48% (active) | -0.232% (active) | -59.4% (active) |  | 11 | 80.3% | -70.1% (active) | 6.52% (active) |  | -24.1% (active) | -37.1% (active) |
| CCN(CC)CCCNCCCNc1cc(OC)cc2cccnc12 | 94.2 | 81.9% | 81% | 92.3% | 103% | 93.1% | 92.4 | 94.4% | 24.6% | 104% | 89.9% | 108% | 70.6 | 90.3 | 99.2% | 84.6% | 107% | 102% | 83.9% |  |
| CC1=CC(=O)C(C(C)=Nc2ccccc2Cl)C(=O)O1 (stereo not given) | 142 | 104% | 121% | 109% | 109% | 121% | 116 | 114% | 129% | 110% | 105% | 123% |  | 101 | 121% | 101% | -17.3% (active) | 107% | 105% | 105% |
| CC(O)c1nc2c(c(=O)n(C)c(=O)n2C)n1C (stereo not given) | 114 | 104% | 98.5% | 85.5% | 107% | 90% | 91.2 | 105% | 108% | 122% | 116% | 121% |  | 107 | 108% | 102% | 106% | 95.6% | 104% | 117% |
| O=C1OCCCCCCCCCC#Cc2ccccc21 | 97 | 110% | 126% | 99.7% | 133% | 71.2% | 103 | 103% | 100% | 116% | 94.2% | 146% |  | 182 | 151% | 105% | 124% | 109% | 109% | 110% |
| CCCCCCCC/C=C\CCCCCCCCOc1ccccc1CC(=O)NCC[N+]1(C)CCCC1 | 78.1 | 92.6% | 103% | 80.6% | 52.2% | 46.9% | 75 | 80.8% | 43.1% | 90.8% | 41.7% | 88.3% |  | 69.1 | 98.2% | 99% | 88.4% |  | 104% | 83.9% |
| CCOc1cc(C(C)(C)C)ccc1C1=N[C@H](c2ccc(Cl)cc2)[C@H](c2ccc(Cl)cc2)N1C(=O)N1CCN(CC#Cc2cccc3c2CN([C@@H]2CCC(=O)NC2=O)C3=O)CC1 | 77 | -17.3% (active) | 9.35% (active) | 40.7% | 24.2% | 39.3% | 24.8 | 43.8% | 8.66% (active) | 57.1% | 24.5% | -32.9% (active) |  | 39.9 | 35.1% | 70.3% | 42.6% |  | 2.53% (active) | -15.5% (active) |
| CCCCCCCCCCCCCCCCN=C(CC(=O)O)C(=O)O | 103 | 99.4% | 91.7% | 106% | 82.7% | 87.5% | 96.1 | 95.4% | 97.9% | 78.8% | 80.6% | 111% | 101 | 103 | 103% | 125% | 114% | 95.8% | 102% |  |
| C/C(=C\CCc1ccoc1)CC/C=C(\C)CCCN1CCC(CO)CC1 | 74.8 | 74.9% | 74.9% | 83% | 53.8% | 54.6% | 65.9 | 48.5% | -21.4% (active) | 80.8% | -15.8% (active) | 11% |  | 79.2 | 47.4% | 48.9% | 49% | 36.3% | 25.5% | 50% |
| CCc1ccc(CCN2C(=O)c3ccccc3C2=O)nc1 | 112 | 100% | 108% | 102% | 103% | 118% | 106 | 106% | 118% | 118% | 95.8% | 102% |  | 103 | 104% | 91.6% | 95.6% | 110% | 113% | 98.5% |
| CCOc1nc(-c2ccccc2)cc2c(O)c(-c3nnco3)[nH]c(=O)c12 | 63.1 | 64.2% | 65.3% | 47.9% | 28.2% | 5.8% (active) | 38.9 | 57.9% | 72.2% | 50.8% | 39.3% | 59.9% |  | 52.5 | 36% | 54.9% | 11.8% | 59.4% | 23.5% | 38.7% |
| C/C(=C\CCc1ccsc1)CC/C=C(\C)CCCN1CCC(CO)CC1 | 61.4 | 63.4% | 76.2% | 62.1% | -46.3% (active) | 27.7% | 36.6 | 5.43% (active) | -54.9% (active) | 64.5% | -51.4% (active) | -66.9% (active) |  | 60.6 | 7.65% (active) | 9.87% (active) | -32.4% (active) | -47.4% (active) | 0.233% (active) | 19.6% |
| CSc1ncc2ncn(C3OC(CO)C(O)C3O)c2n1 (stereo not given) | 137 | 102% | 124% | 119% | 120% | 119% | 108 | 110% | 142% | 115% | 104% | 126% |  | 103 | 107% | 114% | 126% | 107% | 114% | 108% |
| Cc1cc2c(cc1C)Nc1sc(NC(=O)CN3CCN(C)CC3)nc1C(=O)N2 | 102 | 105% | 105% | 94.5% | 101% | 86.3% | 100 | 98.9% | 112% | 108% | 81.7% | 109% |  | 103 | 109% | 107% | 109% | 103% | 101% | 114% |
